Measurements reported in PubChem BioAssay (NCATS).
Results filed as inconclusive are left out. Calls of active or inactive are those of the source. The call rests on the fitted dose curve; in most records, active means well fitted curve in the direction sought with a large enough effect; inconclusive means small, poorly fitted or top-dose-only effect, or another doubt; inactive means no such curve, though single readings can be large; an effect the other way counts as inactive or inconclusive.

Legend:
[1] = UWB1.289 Cancer Cell Toxicity qHTS against the NCATS CANVASS Library (AID 1347347); further: nearly all actives have a fitted effect of over 60% in size
Method in brief: (§1)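 Quantitative HTS format: an 11-concentration series was applied to 1000 cells/well following a 4-hour attachment. Cultures ran 72 hours before ATP luminescence detection by CellTiter-Glo.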

[2] = OV-SAHO Cancer Cell Toxicity qHTS against the NCATS CANVASS Library (AID 1347348); further: nearly all actives have a fitted effect of over 55% in size
Method in brief: as §1

[3] = Panc-1005 Cancer Cell Toxicity qHTS against the NCATS CANVASS Library (AID 1347349); further: nearly all actives have a fitted effect of over 60% in size
Method in brief: as §1

[4] = U-118MG Cancer Cell Toxicity qHTS against the NCATS CANVASS Library (AID 1347351)
Method in brief: as §1

[5] = UWB1.289-WTBRCA1 Cancer Cell Toxicity qHTS against the NCATS CANVASS Library (AID 1347354); details: UWB1.289-WTBRCA1 viability, CellTiter-Glo luminescence, 72 h; at 76 µM (top of the series)
Method in brief: (§2)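 Cells at 1000/well were given compound 4 h after plating in an 11-point series. Viability was read by CellTiter-Glo luminescence after 72 h at 37 degrees C.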

[6] = HEK-293 Cancer Cell Toxicity qHTS against the NCATS CANVASS Library (AID 1347355); further: nearly all actives have a fitted effect of over 65% in size
Method in brief: as §2

[7] = HPAF-II 24hr Apoptosis Induction qHTS against the NCATS CANVASS Library (AID 1347356)
Method in brief: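 HPAF-II cells (500/well) exposed to compounds in 11-point series for 24 h at 37 degrees C; caspase-3/7 activity read by Caspase-Glo luminescence after 15 min at room temperature. Doxorubicin titration as control.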

[8] = HEK293 18hr Apoptosis Induction qHTS against the NCATS CANVASS Library (AID 1347357)
Method in brief: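 Cells seeded at 500/well in DMEM + 10% FBS. Compounds pinned, 11 concentrations. 18 h, 37 degrees C/5% CO2. Caspase-Glo 3/7 added, 15 min RT dark, luminescence read.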

[9] = HPAF-II 12hr Apoptosis Induction qHTS against the NCATS CANVASS Library (AID 1347358)
Method in brief: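 HPAF-II cells, 500/well in DMEM + 10% FBS, exposed 12 hours at 37 degrees C to compound (11-point). Caspase-Glo 3/7 added for 15 min at room temperature; luminescence reflects caspase-3/7 activity.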

[10] = HEK293 24hr Apoptosis Induction qHTS against the NCATS CANVASS Library (AID 1347359)
Method in brief: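 HEK293 cells, 500 per well, exposed to an 11-point compound series for 24 hours at 37 degrees C. Caspase 3/7 activity read by Caspase-Glo luminescence (DEVD substrate) after 15 min at room temperature.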

[11] = HPAF-II 18hr Apoptosis Induction qHTS against the NCATS CANVASS Library (AID 1347360)
Method in brief: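 Seed HPAF-II cells at 500/well in DMEM + 10% FBS, pin-transfer compounds, incubate 18 hours at 37 degrees C/5% CO2, add Caspase-Glo 3/7 reagent, wait 15 min, read luminescence.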

[12] = HEK293 12hr Apoptosis Induction qHTS against the NCATS CANVASS Library (AID 1347361)
Method in brief: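 Cells are seeded, dosed with an 11-point compound series and incubated 12 hours. Caspase-3/7 activity is detected by luminescent DEVD-substrate reagent after 15 minutes at room temperature.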

[13] = tested on: NAD(P)H diaphorase (Clostridium kluyveri); assay: Diaphorse counterscreen qHTS: Assay Interference Panel against the NCATS CANVASS Library (AID 1347362)
Method in brief: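 Clostridium kluyveri diaphorase in PBS + 0.01% Tween-20 preincubated 15 min with compounds. Resazurin and NADH then added for 5 min at room temperature in the dark; resorufin fluorescence read (ex 525, em 598).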

[14] = biological target: Luciferin 4-monooxygenase (Photinus pyralis) (UniProt P08659); assay: Firefly luciferase counterscreen qHTS: Assay Interference Panel against the NCATS CANVASS Library (AID 1347363)
Luciferin 4-monooxygenase (Photinus pyralis), sequence (P08659 whole entry, looked up): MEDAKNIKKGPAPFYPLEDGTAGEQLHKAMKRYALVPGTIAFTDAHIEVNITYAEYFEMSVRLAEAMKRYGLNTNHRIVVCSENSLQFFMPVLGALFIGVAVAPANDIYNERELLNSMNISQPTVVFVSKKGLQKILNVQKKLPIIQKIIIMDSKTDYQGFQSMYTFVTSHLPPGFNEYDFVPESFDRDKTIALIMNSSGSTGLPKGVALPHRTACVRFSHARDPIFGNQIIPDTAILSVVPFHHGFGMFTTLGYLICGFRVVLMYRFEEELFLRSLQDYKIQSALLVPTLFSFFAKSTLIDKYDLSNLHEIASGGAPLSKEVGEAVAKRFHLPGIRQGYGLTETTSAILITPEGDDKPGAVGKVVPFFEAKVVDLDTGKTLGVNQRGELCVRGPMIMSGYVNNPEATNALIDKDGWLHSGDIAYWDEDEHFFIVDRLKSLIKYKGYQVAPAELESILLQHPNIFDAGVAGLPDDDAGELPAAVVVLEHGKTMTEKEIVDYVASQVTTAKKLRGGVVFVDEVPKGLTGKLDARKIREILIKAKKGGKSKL
Method in brief: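 Purified P. pyralis luciferase (0.04 ug/mL, 4x reagent) added to Tris-acetate buffer with 0.013 mM D-luciferin, 0.013 mM ATP and 13.3 mM Mg-acetate; compounds preincubated 15 min, then luminescence read after 5 min, RT.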

[15] = KB-3-1 Cancer Cell Toxicity qHTS against the NCATS CANVASS Library (AID 1347366); further: nearly all actives have a fitted effect of over 75% in size
Method in brief: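 Luminescence from CellTiter-Glo (10 min, room temperature) measured KB-3-1 viability after 72 hr compound exposure at 37C. Cells were seeded at 500/well and tested in an 11-point series.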

[16] = qHTS for ATAD5 Agonist screened against the NCATS CANVASS Library (AID 1347367);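 further: luciferase reporter driven by ATAD5 which rises upon DNA damage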
Method in brief: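 HEK293T-ATAD5 luc reporter; 2000 cells/well; 5hr settle; cpd 11-pt qHTS; 16hr 37C 5% CO2 dark; viability by CellTiter-Fluor (AFC fluorescence); then luciferase luminescence, 30min RT.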

[17] = G06 Cancer Cell Toxicity qHTS against the NCATS CANVASS Library (AID 1347368); further: nearly all actives have a fitted effect of over 60% in size
Method in brief: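 G06 dog glioma cells, 500 per well, exposed 72 hr at 37C, 5% CO2 to compounds in an 11-point series. Cytotoxicity read as ATP content by CellTiterGlo luminescence.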

[18] = qHTS for ATAD5 Antagonist screened against the NCATS CANVASS Library (AID 1347370);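 further: HEK293T cells carrying an ATAD5 luciferase reporter co-treated with 10 µM 5-fluorouridine; nearly all actives have a fitted effect of over 65% in size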
Method in brief: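 HEK293T cells with stably integrated ATAD5-luciferase reporter, 2000/well, 5 h attachment; compounds plus 10 µM 5-fluorouridine, 16 h at 37 °C. Luciferase luminescence read, with CellTiter-Fluor viability read first.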

[19] = J3T Cancer Cell Toxicity qHTS against the NCATS CANVASS Library (AID 1347371); details: J3T dog glioma viability, ATP luminescence, 72 h; at 91.4 µM (top of the series)
Method in brief: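 J3T dog glioma cells, 500 per well, treated 72 h at 37C with compounds (11-point qHTS); viability from ATP content by CellTiterGlo luminescence; bortezomib titration as control.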

[20] = biological target: Nuclear receptor subfamily 1 group I member 3 (Homo sapiens) (UniProt Q14994); assay: qHTS for Constitutive Androstane Receptor (CAR) Antagonist screened against the NCATS CANVASS Library (AID 1347372);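 further: cells stimulated with 50 nM CITCO agonist so inhibition reflects antagonism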
Nuclear receptor subfamily 1 group I member 3 (Homo sapiens), sequence (Q14994 whole entry, looked up): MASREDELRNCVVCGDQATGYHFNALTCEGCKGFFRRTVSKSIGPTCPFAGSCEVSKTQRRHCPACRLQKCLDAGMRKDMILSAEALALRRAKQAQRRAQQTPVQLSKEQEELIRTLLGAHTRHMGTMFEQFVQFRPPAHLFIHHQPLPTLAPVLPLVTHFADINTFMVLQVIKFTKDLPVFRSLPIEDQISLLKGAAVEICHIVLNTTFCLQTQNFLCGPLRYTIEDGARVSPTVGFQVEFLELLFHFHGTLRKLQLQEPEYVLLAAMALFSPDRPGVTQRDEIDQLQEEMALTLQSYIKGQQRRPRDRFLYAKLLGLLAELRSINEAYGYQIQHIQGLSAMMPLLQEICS
Method in brief: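 HepG2 cells stably carrying hCAR and CYP2B6-2.2kb luciferase reporter, 2500 cells/well, compound with 50 nM CITCO agonist for 24hr at 37C. ONE-Glo luminescence measured CAR activity; CellTiter-Fluor read viability.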

Measured: outcome

NCCc1ccc(O)cc1
inactive: [1] | [2] | [3] | [4] | [5] | [6] | [7] | [8] | [9] | [10] | [11] | [12] | [13] | [14] | [15] | [16] | [17] | [18] | [19] | [20]
